The test system of the test is RARg homodimer (NR concentration 270 nM). Description: PBM binding z-score (relative to random genomic background probes); higher = stronger binding; sequences stand for … in GC…GCGATTGACAGCGTAGAATGAAGG
A digest of the protocol:
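For binding z-scores, the reference was random background probes on custom Agilent 4×180K protein-binding microarrays. These arrays were incubated 1 h with ligand-free nuclear receptor dimers in PBS pH 7.4, 2% milk, 0.02% Triton X-100, 1 mM DTT, 0.2 mg/mL BSA and 0.4 mg/ml salmon testes DNA. Fluorescence was scanned after antibody detection of each partner (one per run) and regression-normalized.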
ACTAGTTGGTCAGCTGAGGTCACAGACAATTCGG gave a PBM binding z-score of 3.84.
Sequence AACACAGGGTCATCGTAGGCCAGAGTACGCACAG had a PBM binding z-score of 5.13.
Take TAGCCTAGCTCATTGGGCCAGTATAGTACGCATC: the PBM binding z-score is -0.328.
Next, CCTACTGGGCCACGAGAGGTCATTGATTCAGTGA: 3.64; TTACCAAGTTGAAAGGTCGTTGATGCACGCCTTG: 1.34.
To ACTATTAGTTGAGACGAGGACAACCGATAGGTTG belongs 0.902.
To CCTAGCAGGCCGGGGTCACTCAAGCATTTCGCTT belongs 3.6.
For the sequence TCATATAGGTAAAGGTGAAGGTCGAACGATATGA, the PBM binding z-score is 2.07.
To CCTACTGGGCCATTAGGTCATTGATATCAACGTT belongs 2.12.
Next, ACAGACAGTTGATGAAGGTAACTCAGGCTATCAT: 0.279; GCTGCTAGGTCAACTGATAGTCAGCTAAAGCTCG: 5.07.
Take TAGCCTAGCTCATGGGCCAGTATACCACGCGAAC: the PBM binding z-score is -0.314.
Next, AGAATGAGGTTATTAAGAACAGGGAATTGCGGTC: 0.783; ATCTCTAGGTAAAAGTTCACTGAATCCCGAGGAT: 2.99.
Next, GATACAGGGTCAAGGCGAGAGTACGCGTATTGAT: 4.87; AGAATGAGGTTATTAAGATCAGGAAATTGCGGTC: 0.9.
Next, GCTAGCAGTCCATTTGGGTCACTCAATGACGGGC: 0.586; CCAGATAGGTGAAAGGTAACTCAGTCTGGTACGC: 0.944.
Regarding ATCGAAAGGTCGACGAGGCGAGTATACACCGTTT, the PBM binding z-score was 3.74.
As to CTCGAAAGGTCGGGCTCAGGTGAGTATACCAAAC, the PBM binding z-score amounted to 3.19.
Regarding CGAACTAGGTCAAGGATAGTGAATCTCCGCACGC, the PBM binding z-score came out at 4.44.
Next, ATATGTAGGTTATCGGGTCATTCGGTTTGCGCAT: 2.3; ATCTCTAGGTAAGACTCAGTGCAGTGAAGAACGC: 0.117; CGTCCAAGGGCAGAGAGGTCAGTGAATGCCGAGT: 4.06.
AATACAGGGTCATCGTAGGCCACAGTACGCACAG returned a PBM binding z-score of 5.52.
Next, ATCTCTAGGTAAGAGTCAGTTCAGTGAAGAACGC: 0.332; AGAACGAGGGCAATGAGTTGATAGCCCGGGTGGC: 1.57.
Turning to TCTGCTCGGTCAACGATGGTCAGCTAATCTGCTA, the PBM binding z-score was 2.83.
With AGTCAAAGTTCACTAGGTAACGTAGGATTCAGCT, the PBM binding z-score stood at 5.63.
To TCTGCTAGGTCAGTTGGTCATCTAACGAGCTGCC belongs 3.99; to CCTAGCAGGACAATCTGGGTCACTCAAGGCTTGA, 1.42.
On to CCTACTGGGCCAACGTCATTGATCAGTCAAAGCA, for which the PBM binding z-score was -0.0642.
Next, CACACAGGGTCAGCTAGGCCAGAGTAGGGACGGC: 4.78.
To GCTTACGGGTCGAAGGTTATAGCATGAATAGAAT belongs 1.28; to CCTGGTTGGTCAGGAGGTCACACACCGGATATGA, 4.31.
Next, CAAACTAGGTCACACAGGTCAAAGTCCGTGCGTA: 5.85.
CCTACTGGGCCAAAAAGGTCATCGATGCCGATAA returned a PBM binding z-score of 4.77.
Next, GCTGCTAGCTCAACTGATGGTCAGCTAAAGCTCG: -0.78.
The sequence GCGACTGGGGCAAAGCATGTTACCATAAGGTTGG gave a PBM binding z-score of 0.278.
